In the library only some 2.2% were active in any assay of this set; here they are far more common.
HepG2 viability: qHTS for Inhibitors of TGF-b: Cytotox Counterscreen | Potency, µM (series often up to 46.1 µM), actives largely listed as cytotoxic | HepG2 CAGA-GFP viability, ATP luminescence, 18 h | actives 0.76% (n = 410,000)
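CellTiter-Glo luminescence gave cytotoxicity after 18 hours at 37 degrees C. The cells were HepG2 CAGA-GFP in 1% FBS DMEM, stimulated with 500 pg/mL TGF-beta after compound addition. %Activity was normalised to no-cell wells (complete cell-killing) and DMSO (no toxicity), and curves were fitted and classified.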
LDHA inh: qHTS assay for inhibitors of human lactate dehydrogenase | purified LDHA, NADH/diaphorase-resazurin fluorescence; stronger effect = lower value | activity change, % (values are at about 110 or 230 µM) | actives 0.15% (n = 480,000); in the data active means activity change below about -30%; inconclusive means mostly about -25% to -30%
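Resorufin fluorescence (ex540/em590), read at 0 and 20 min after diaphorase/resazurin addition, reports the NADH left after a 5 min room-temperature reaction of 2 nM human LDH5 with 0.06 mM NADH and 0.2 mM pyruvate.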
mIDH1 inhibitor: qHTS for Inhibitors of mutant isocitrate dehydrogenase 1 (IDH1): qHTS; Isocitrate dehydrogenase [NADP] cytoplasmic (Homo sapiens), O75874; IDH1-R132H enzyme, NADPH consumption, diaphorase/resazurin fluorescence; Potency, µM (top dose mostly 76.6 µM), hits mostly inhibitors; actives 0.093% (n = 390,000); further: nearly all actives have a fitted effect of over 65% in size
Target sequence (O75874 whole entry R132H, stated change not applied): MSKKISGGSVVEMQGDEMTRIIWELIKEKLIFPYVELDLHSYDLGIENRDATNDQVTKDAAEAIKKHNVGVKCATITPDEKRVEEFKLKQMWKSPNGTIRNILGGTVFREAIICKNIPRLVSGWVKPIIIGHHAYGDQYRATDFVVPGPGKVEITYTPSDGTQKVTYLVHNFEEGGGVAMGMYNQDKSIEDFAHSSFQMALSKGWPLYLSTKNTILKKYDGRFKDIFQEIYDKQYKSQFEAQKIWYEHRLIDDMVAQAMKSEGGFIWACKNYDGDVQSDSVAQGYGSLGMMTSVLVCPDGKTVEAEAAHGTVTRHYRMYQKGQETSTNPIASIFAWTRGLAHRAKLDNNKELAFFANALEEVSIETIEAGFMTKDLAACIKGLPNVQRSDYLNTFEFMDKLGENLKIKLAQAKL
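IDH1-R132H (0.5 ug/mL dispensed) in pH 7.5 Tris buffer was preincubated 30 min with compound, then given a substrate mix of 0.016 mM NADPH and 2 mM alpha-KG for 80 min at room temperature; remaining NADPH was read by diaphorase/resazurin fluorescence.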
ATXN2 expr inh: Primary qHTS for Inhibitors of ATXN expression. Potency, µM (highest dose often 57 µM), actives largely listed as inhibitors. actives 0.72% (n = 360,000). HEK-293 ATXN2-luciferase reporter, luminescence, 24 h; further: nearly all actives have a fitted effect of over 55% in size
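qHTS (up to 57 uM final) was run with 24 h compound exposure of reporter cells at 37 °C. Each well was multiplexed: SteadyGlo luminescence measured ATXN2-luciferase expression after a fluorogenic Gly-Phe-AFC viability readout (25 uM final).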
S2 tox: Viability Counterscreen for Primary qHTS for Inhibitors of ATXN expression; AID 651635, 2014; S2 cells (HEK-293 line with an ATXN2-luciferase reporter) viability, CellTiter-Fluor protease fluorescence, 24 h; actives 0.49% (n = 400,000); Potency, µM (doses to about 56.7 µM), most hits filed as cytotoxic; further: nearly all actives have a fitted effect of over 40% in size
TGFb SMAD3 inh: qHTS for Inhibitors of TGF-b. actives 1.2% (n = 410,000). Potency, µM (top dose mostly 46.1 µM), usual class: inhibitors. HepG2 CAGA-GFP TGF-b/SMAD3 reporter, GFP fluorescence, 18 h; TGF-beta stimulated, 500 pg/mL final. AID 588855, 2011; further: nearly all actives have a fitted effect of over 65% in size
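Per well, imaged GFP fluorescence of HEPG2 CAGA-GFP cells gives the signal; cells get compound, then TGF-beta (500 pg/mL final), 18 h at 37 degrees C; %Activity versus -TGF-beta and +DMSO controls.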
A number is an active result; i = inactive; ? = inconclusive; nt = not tested or not shown. Unless noted, the call rests on the fitted dose curve; in most records, active means well fitted curve in the direction sought with a large enough effect; inconclusive means small, poorly fitted or top-dose-only effect, or another doubt; inactive means no such curve, though single readings can be large; an effect the other way counts as inactive or inconclusive.

SMILES	HepG2 viability	LDHA inh	mIDH1 inhibitor	ATXN2 expr inh	S2 tox	TGFb SMAD3 inh
Cc1ccc(-c2ccc(/C=N/NC(N)=S)o2)cc1	i	i	i	i	i	?
COc1cc2nc(N3CCNCC3)nc(N)c2cc1OC	i	i	i	nt	nt	?
OC(c1cccc(Cl)c1)c1nc(-c2ccc(Cl)cc2)cs1 (centres undefined)	12.6µM	i	nt	i	i	12.6µM
Cc1ccc(S(=O)(=O)NCCC(=O)Nc2ncccc2O)cc1C	i	i	i	i	i	i
Cc1nc(SCc2nc3ccc(Cl)cc3[nH]2)c2oc3ccccc3c2n1	i	i	nt	?	?	7.9µM
O=C(Nc1ccc(C(F)(F)F)cc1)c1cc(S(=O)(=O)NC2CCCCC2)ccc1F	i	i	i	?	?	13µM
COc1ccc2nc(NC(=O)c3nc(S(=O)(=O)Cc4ccc(C)cc4)ncc3Cl)sc2c1	i	i	i	nt	nt	4.5µM
CCOc1ccc(N2C(=O)CC(N(CCc3ccc(S(N)(=O)=O)cc3)C(C)=O)C2=O)cc1 (centres undefined)	i	i	i	i	i	i
Cn1c(=O)c(Cc2ccccc2)c(O)c2ccccc21	i	i	i	i	i	i
CC1(C(=O)NS(=O)(=O)c2cccs2)CCN1C(=O)C1CC1 (centres undefined)	i	i	nt	i	i	i
O=C(CSc1ccc(Cl)cc1)c1ccco1	i	i	i	i	i	i
O=C1CC(N2CCOCC2)=NN1c1ccc([N+](=O)[O-])cc1	i	i	i	i	?	i
Cc1ccc(C(=O)O/N=C(\N)c2cccnc2)cc1[N+](=O)[O-]	i	i	i	i	i	i
COc1cccc(Cc2nc3ccccc3nc2SCC(=O)N2CCN(c3ccccc3)CC2)c1	i	i	i	nt	nt	i
O=C(CN1C(=O)c2ccccc2S1(=O)=O)c1ccc2c(c1)OCCCO2	i	i	i	0.28µM	i	?
COc1ccc(C[C@H]2CN3C(=NC[C@@H]3Cc3ccccc3)N2CCNC(=O)CCC2CCCCC2)cc1	i	i	i	?	22µM	?
COC(=O)[C@@]12C[C@@H](CC(=O)NCCCCc3ccccc3)C(=O)N(Cc3ccc4c(c3)OCO4)C1=CCC(C)(C)C2	nt	i	nt	nt	nt	nt
CC(C)C1Nc2c(O)cc(Cl)c([N+](=O)[O-])c2C2C=CCC21 (centres undefined)	i	i	i	?	?	13µM
c1c2c(cc3sc(N4CCOCC4)nc13)OCCO2	i	i	i	6.3µM	i	i
COc1ccc(-c2csc3ncnc(N4CCN(c5ccccc5OC)CC4)c23)cc1	i	i	i	31.6µM	?	?
O=C(O)CCCCCCCCc1cn(Cc2ccc(C(=O)c3ccccc3)cc2)nn1	i	i	i	i	i	7.94µM
COc1ccc(S(=O)(=O)Nc2cccc(F)c2)cc1C	i	i	i	i	i	i
O=C(/C=C/c1ccccc1)c1cc(Br)ccc(=O)c1O	i	i	i	20µM	?	15.8µM
c1cc2c3c(cccc3c1)/C(=N/OCC1CO1)C2 (centres undefined)	nt	-31	nt	nt	nt	nt
O=[N+]([O-])c1cc(C(F)(F)F)ccc1NCCNC(=S)Nc1ccc(Cl)cc1	10µM	i	i	?	?	5.01µM
Cc1nc(-[n+]2nc(-c3ccncc3)nn2-c2ccccc2)sc1C	i	i	nt	?	14.1µM	i
O=C1C(=O)N(CCS(=O)(=O)c2ccccc2)c2ccc(Cl)cc21	i	i	i	i	i	22µM
COc1ccc(Nc2c3c(nc4ccc(NC(=O)c5cc(Cl)ccc5OC)cc24)CCCC3)cc1OC	7.1µM	i	i	3.2µM	7.1µM	10µM
Cc1cc(C(=O)N2CCN(c3ccc(F)cc3)CC2)on1	i	i	i	i	i	i
COc1ccc(/C=C2/CCc3ccccc3C2=O)cc1OC	i	i	i	i	?	i

Screens from PubChem.
